In PubChem BioAssay (Tox21):
A number with no mark means an inactive call. Where a call stands in place of a potency, no number is given. Calls of active or inactive are those of the source. Calls come from the whole dose curve; as a rule, active = well fitted curve in the direction sought with a large enough effect in the repeat runs; inconclusive = weak or mixed curves; inactive = flat fitted curve, though single readings scatter.

Key:
[1] = qHTS assay to test for compound auto fluorescence at 535 nm (green) in HEK293 cells (AID 720680)
[2] = qHTS assay to test for compound auto fluorescence at 460 nm (blue) in HEK293 cell free culture (AID 720681); note: potency is the fitted concentration of half-maximal effect
Outline: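 Test compounds were pinned into cell-free culture medium (DMEM with 10% FBS) and fluorescence was read directly at Ex/Em 405/460 nm. Signals were expressed as fluorescence equivalents of triamterene, with DMSO vehicle as control.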

[3] = qHTS assay to test for compound auto fluorescence at 535 nm (green) in HEK293 cell free culture (AID 720682)
Outline: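 DMEM + 10% FBS, cell-free; cpd or DMSO pinned in; Ex485/Em535 read; output as fluorescein-equivalent signal.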

[4] = qHTS assay to test for compound auto fluorescence at 590 nm (red) in HEK293 cell free culture (AID 720683)
Outline: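 Tox21 10K library compounds were pinned into cell-free DMEM with 10% FBS and fluorescence was read at excitation 540 nm. Activity is expressed as Rose Bengal sodium equivalency.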

[5] = qHTS assay to test for compound auto fluorescence at 590 nm (red) in HepG2 cell free culture (AID 720684)
Outline: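 Measured in medium alone (MEM containing 10% FBS) following pintool addition of compound; emission at 590 nm with 540 nm excitation, referenced to Rose Bengal sodium.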

[6] = qHTS assay to test for compound auto fluorescence at 460 nm (blue) in HepG2 cell free culture (AID 720685); note: potency is the fitted concentration of half-maximal effect
Outline: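 Compound (23 nL) or DMSO pinned into cell-free MEM with 10% FBS; blue fluorescence read at 405/460 nm excitation/emission, expressed as auto-fluorescence equivalency to triamterene.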

[7] = qHTS assay to test for compound auto fluorescence at 535 nm (green) in HepG2 cell free culture (AID 720686)
[8] = qHTS assay to test for compound auto fluorescence at 460 nm (blue) in HepG2 cells (AID 720687); note: potency is the fitted concentration of half-maximal effect
Outline: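 Cells (2,000/well in MEM with 10% FBS) attached overnight at 37 C, then were exposed to compound or DMSO for 1 hr at 37 C, 5% CO2. Fluorescence read at Ex/Em 405/460 nm, expressed as triamterene-equivalent signal.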
Tags give direction and shape of the fitted curve or compound fluorescence and quenching.

For `Cc1cc(O)c(C(C)(C)C)cc1Sc1cc(C(C)(C)C)c(O)cc1C`, the outcome [1] was “inactive”, the Potency [2] was “inactive” and the outcome [3] was “inactive”. The Potency [4] was “inactive”, the Potency [5] was “inactive” and the Potency [6] was “inactive”. For the same compound, the Potency [7] was “inactive” and the Potency [8] was “inactive”.

With `CCCCN1C(=O)[C@@H]([C@H](O)C2CCCCC2)NC(=O)C12CCN(Cc1ccc(Oc3ccc(C(=O)O)cc3)cc1)CC2` the outcome [1] was “inactive”, the Potency [2] was “inactive” and the outcome [3] was “inactive”. For the same compound, the Potency [4] was “inactive”, the Potency [5] was “inactive” and the Potency [6] was “inactive”. The Potency [7] was “inactive” and the Potency [8] was “inactive”.

In the case of `CCCCc1oc2ccc(NS(C)(=O)=O)cc2c1C(=O)c1ccc(OCCCN(CCCC)CCCC)cc1`, the outcome [1] was “inactive”, the Potency [2] was “inactive” and the outcome [3] was “inactive”. The Potency [4] was “inactive”, the Potency [5] was “inactive” and the Potency [6] was “inactive”. The Potency [7] was “inactive” and the Potency [8] was “inactive”.

For `Oc1ccc(Cl)cc1Sc1cc(Cl)ccc1O`, the outcome [1] was “inactive”, the Potency [2] was “inactive” and the outcome [3] was “inactive”. For the same compound, the Potency [4] was “inactive”, the Potency [5] was “inactive” and the Potency [6] was “inactive”. The Potency [7] was “inactive” and the Potency [8] was “inactive”.

With `Oc1ccc2c(c1)-c1ccccc1C2` the outcome [1] was “inactive”, the Potency [2] was “inactive” and the outcome [3] was “inactive”. The Potency [4] was “inactive”, the Potency [5] was “inactive” and the Potency [6] was “inactive”. For the same compound, the Potency [7] was “inactive” and the Potency [8] was “inactive”.

For `C1CCCC1`, the outcome [1] was “inactive”, the Potency [2] was “inactive” and the outcome [3] was “inactive”. For the same compound, the Potency [4] was “inactive”, the Potency [5] was “inactive” and the Potency [6] was “inactive”. For the same compound, the Potency [7] was “inactive” and the Potency [8] was “inactive”.

In the case of `O=S1(=O)CC(Cl)(Cl)C(Cl)(Cl)C1`, the outcome [1] was “inactive”, the Potency [2] was “inactive” and the outcome [3] was “inactive”. The Potency [4] was “inactive”, the Potency [5] was “inactive” and the Potency [6] was “inactive”. The Potency [7] was “inactive” and the Potency [8] was “inactive”.

For `CCCCCCCCCCCC[N+](C)(C)CCCCCCCCCCCC`, the outcome [1] was “inactive”, the Potency [2] was “inactive” and the outcome [3] was “inactive”. For the same compound, the Potency [4] was “inactive”, the Potency [5] was “inactive” and the Potency [6] was “inactive”. For the same compound, the Potency [7] was “inactive” and the Potency [8] was “inactive”.

For `C=CC(=O)OCC(CO)(COCC(COC(=O)C=C)(COC(=O)C=C)COC(=O)C=C)COC(=O)C=C`, the outcome [1] was “inactive”, the Potency [2] was “inactive” and the outcome [3] was “inactive”. For the same compound, the Potency [4] was “inactive”, the Potency [5] was “inactive” and the Potency [6] was “inactive”. For the same compound, the Potency [7] was “inactive” and the Potency [8] was “inactive”.

In the case of `[Cl][Au]([Cl])[Cl]`, the outcome [1] was “inactive”, the Potency [2] was “inactive” and the outcome [3] was “inactive”. For the same compound, the Potency [4] was “inactive”, the Potency [5] was “inactive” and the Potency [6] was “inactive”. For the same compound, the Potency [7] was “inactive” and the Potency [8] was “inactive”.

In the case of `Cc1cc(=O)oc2cc(N(C)C)ccc12`, the outcome [1] was “inactive”, the Potency [2] was 39.8 µM (active) and the outcome [3] was “inactive”. The Potency [4] was “inactive”, the Potency [5] was “inactive” and the Potency [6] was 44.7 µM [fluorescent] (active). The Potency [7] was “inactive” and the Potency [8] was 44.7 µM [fluorescent] (active).

In the case of `CCOC(=O)c1nc(C(Cl)(Cl)Cl)n(-c2ccc(Cl)cc2Cl)n1`, the outcome [1] was “inactive”, the Potency [2] was “inactive” and the outcome [3] was “inactive”. The Potency [4] was “inactive”, the Potency [5] was “inactive” and the Potency [6] was “inactive”. For the same compound, the Potency [7] was “inactive” and the Potency [8] was “inactive”.

With `O=C(OCC(COC(=O)c1ccccc1)(COC(=O)c1ccccc1)COC(=O)c1ccccc1)c1ccccc1` the outcome [1] was “inactive”, the Potency [2] was “inactive” and the outcome [3] was “inactive”. The Potency [4] was “inactive”, the Potency [5] was “inactive” and the Potency [6] was “inactive”. The Potency [7] was “inactive” and the Potency [8] was “inactive”.

In the case of `NC(=NCCCCCCN=C(N)/N=C(\N)Nc1ccc(Cl)cc1)/N=C(\N)Nc1ccc(Cl)cc1`, the outcome [1] was “inactive”, the Potency [2] was “inactive” and the outcome [3] was “inactive”. The Potency [4] was “inactive”, the Potency [5] was “inactive” and the Potency [6] was “inactive”. For the same compound, the Potency [7] was “inactive” and the Potency [8] was “inactive”.

Work on `COc1c(C)c2c(c(O)c1C/C=C(\C)CCC(=O)O)C(=O)OC2` yielded a fluorescence, % of fluorescein [1] of -0.0651% [at 18.6 µM], a fluorescence, % of fluorescent control [2] of -0.004% [at 18.6 µM] and an activity change [3] of -0.148% [at 18.6 µM]. The fluorescence, % of fluorescent control [4] was 0.195% [at 18.6 µM], the fluorescence, % of Rose Bengal [5] was 0.0127% [at 18.6 µM] and the fluorescence, % of fluorescent control [6] was 0.227% [at 18.6 µM]. For the same compound, the fluorescence, % of fluorescein control [7] was -0.0501% [at 18.6 µM] and the fluorescence, % of fluorescent control [8] was -0.0404% [at 18.6 µM].

For `OCCN1CCN(CC/C=C2/c3ccccc3Sc3ccc(C(F)(F)F)cc32)CC1`, the outcome [1] was “inactive”, the Potency [2] was “inactive” and the outcome [3] was “inactive”. The Potency [4] was “inactive”, the Potency [5] was “inactive” and the Potency [6] was “inactive”. For the same compound, the Potency [7] was “inactive” and the Potency [8] was “inactive”.

For `CC(C)(C)c1ccc(C(=O)CCCN2CCC(OC(c3ccccc3)c3ccccc3)CC2)cc1`, the outcome [1] was “inactive”, the Potency [2] was “inactive” and the outcome [3] was “inactive”. For the same compound, the Potency [4] was “inactive”, the Potency [5] was “inactive” and the Potency [6] was “inactive”. The Potency [7] was “inactive” and the Potency [8] was “inactive”.

With `CCN(CC)CCCC(C)Nc1c2ccc(Cl)cc2nc2ccc(OC)cc12` (centres undefined) the outcome [1] was “inactive”, the Potency [2] was 17.8 µM (active) and the outcome [3] was “inactive”. For the same compound, the Potency [4] was “inactive”, the Potency [5] was “inactive” and the Potency [6] was 15.8 µM [fluorescent] (active). The Potency [7] was “inactive” and the Potency [8] was 15.8 µM [fluorescent] (active).

With `CCc1cc(SCc2sc(-c3ccc(C(F)(F)F)cc3)nc2CN2CCN(c3ccc(OC)cc3)CC2)ccc1OCC(=O)O` the outcome [1] was “inactive”, the Potency [2] was “inactive” and the outcome [3] was “inactive”. The Potency [4] was “inactive”, the Potency [5] was “inactive” and the Potency [6] was “inactive”. For the same compound, the Potency [7] was “inactive” and the Potency [8] was “inactive”.

In the case of `O=C(O)c1ccc(Cl)c(Cl)c1`, the outcome [1] was “inactive”, the Potency [2] was “inactive” and the outcome [3] was “inactive”. The Potency [4] was “inactive”, the Potency [5] was “inactive” and the Potency [6] was “inactive”. For the same compound, the Potency [7] was “inactive” and the Potency [8] was “inactive”.

In the case of `CC(C)(C)CC(C)(C)c1ccc(OCCOCC[N+](C)(C)Cc2ccccc2)cc1`, the outcome [1] was “inactive”, the Potency [2] was “inactive” and the outcome [3] was “inactive”. The Potency [4] was “inactive”, the Potency [5] was “inactive” and the Potency [6] was “inactive”. The Potency [7] was “inactive” and the Potency [8] was “inactive”.

With `CCCCCCCCCCCCCC[P+](CCCC)(CCCC)CCCC` (tested in a mixture with another compound) the outcome [1] was “inactive”, the Potency [2] was “inactive” and the outcome [3] was “inactive”. The Potency [4] was “inactive”, the Potency [5] was “inactive” and the Potency [6] was “inactive”. For the same compound, the Potency [7] was “inactive” and the Potency [8] was “inactive”.

For `CSc1ccc(/C=C2/C(C)=C(CC(=O)O)c3cc(F)ccc32)cc1`, the outcome [1] was “inactive”, the Potency [2] was “inactive” and the outcome [3] was “inactive”. For the same compound, the Potency [4] was “inactive”, the Potency [5] was “inactive” and the Potency [6] was “inactive”. For the same compound, the Potency [7] was “inactive” and the Potency [8] was “inactive”.
